Drawing on PubChem BioAssay, this text covers outcome, activation and potentiation for 15 compounds.

For part of these data: Potency and affinity values are given separately. Calls of active or inactive are those of the source.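 Rule for the calls, unless noted: active = primary screen active and over 50% activation in each of two duplicate runs; inactive = the rest.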

For experiment [1], the system named is TRPC4 beta (transient receptor potential cation channel C4), mouse. In words: activators of mouse TRPC4 channel, confirmation, cell-based, Fluo4 calcium, HEK293 TRPC4beta/mu-opioid, duplicates, 10 µM (AID 2426;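 active = fluorescence ratio normalized to control raised more than 50% in primary screen plus both repeat runs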;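 for activation: percent rise of integrated ratio over buffer wells lacking compound which define 0%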). Conditions: Fluo4 calcium fluorescence, at 10 µM; active compounds read high.
Experiment [2] concerns transient receptor potential cation channel C4 beta (TRPC4), mouse. In words: activators of mouse TRPC4 channel, confirmation, cell-based, second round, Fluo4, HEK293 TRPC4beta/mu-opioid, 1 µM (AID 2461).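 For activation: 0% = wells without test compound as baseline of integrated fluorescence ratio.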 To be noted: Fluo4 calcium fluorescence, at 1 µM; active compounds read high.
Experiment [3] has as its system TRPC4 (transient receptor potential cation channel C4 beta), mouse. In words: positive allosteric modulators of mouse TRPC4, confirmation, cell-based, second round, Fluo-4, HEK293 TRPC4beta/mu-opioid, 1 µM (AID 2554;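 active = primary screen hit whose fluorescence ratio, in both repeats, exceeds the weak agonist control mean by 3 SD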). To be noted: DAMGO EC20, Fluo-4 calcium flux, at 1 µM; active compounds read high.
Experiment [4] relates to TRPC4 beta (transient receptor potential cation channel C4), mouse. In words: positive allosteric modulators of mouse TRPC4, confirmation, cell-based, Fluo-4, HEK293 TRPC4beta/mu-opioid (AID 2555;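 active = primary screen hit whose calcium fluorescence ratio, in both repeats, exceeds the weak agonist control mean by 3 SD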). Conditions: DAMGO EC20, Fluo-4 calcium flux, at 10 µM; active compounds read high. (In general: Calcium assays in cells follow changes in intracellular calcium, usually with a dye or a luminescent sensor.)

In experiment [5] the target is Short transient receptor potential channel 4 (Mus musculus) (UniProt Q9QUQ5). Kind of experiment: inhibitors of mouse TRPC4 channel, confirmation, cell-based, Fluo4, HEK293 TRPC4beta/mu-opioid (AID 2636;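 active = calcium signal cut by more than 3 SD below the full-agonist control yet still positive, in both repeats and the earlier primary screen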). Conditions: DAMGO, Fluo4 calcium flux, at 10 µM; active compounds read high.
The target is the same in experiment [6]. In words: inhibitors of mouse TRPC4 channel, confirmation, cell-based, second round, Fluo4, HEK293 TRPC4beta/mu-opioid, 1 µM (AID 2637;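 active = calcium signal ratio cut to more than 3 SD under the fully stimulated control mean yet still positive, in both repeats and the primary screen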). To be noted: Fluo4 calcium flux, DAMGO, at 1 µM; active compounds read high.
For experiment [7] the target is unchanged. In words: TRPC4 positive allosteric modulators, dose response, cell-based, HEK293 TRPC4/mu-opioid, Fluo-4 calcium, EC20 DAMGO (AID 434941;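 active = earlier screen potentiator hit that boosts the TRPC4 ion channel at some dose, with a dose response; inactive = no potentiation, no dose response, or not a prior hit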;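 note: calcium entry triggered by an EC20 dose of DAMGO at the co-expressed mu-opioid receptor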).
Experiment [8] has the same target. In words: mouse TRPC4 channel inhibitors, dose response, cell-based, HEK293 TRPC4/mu-opioid, Fluo-4 calcium (AID 434942;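 active = primary screen inhibitor hit that blocks the TRPC4 channel at some tested dose, yielding a dose curve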).
Experiment [9] addresses Short transient receptor potential channel 6 (Mus musculus) (UniProt Q61143). In words: inhibition of mouse TRPC6 channel, confirmation, selectivity assay for TRPC4 inhibitor project, cell-based, HEK293, membrane potential dye, duplicate (AID 434948;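 active = active in primary screen and both duplicates, each dropping signal beyond three positive-control SD with fluorescence still positive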). To be noted: HEK293 TRPC6, membrane potential dye fluorescence, at 10 µM, stimulated with maximal-effect acetylcholine; active compounds read high.

For experiment [10] the target is unchanged. In words: activation of mouse TRPC6 channel, confirmation, selectivity assay for TRPC4 activator project, cell-based, HEK293, membrane potential dye, duplicate (AID 434950;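 active = membrane potential signal rise above negative control mean plus 3 SD in both duplicates, also active in the earlier TRPC4 screen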;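 for activation: 0% = buffer only wells and 100% = acetylcholine maximal-effect wells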). Conditions: HEK293 TRPC6, membrane potential fluorescence, at 10 µM; active compounds read high.
The target is the same in experiment [11]. In words: TRPC6 potentiation by TRPC4 potentiator hits, confirmation, selectivity assay for TRPC4 potentiator project, HEK293 cells, membrane potential dye, duplicate (AID 434952;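 active = compound raising the membrane signal above positive-control mean plus 3 SD in both repeats, and a primary screen hit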). To be noted: HEK293 TRPC6, membrane potential dye fluorescence, at 10 µM, maximal acetylcholine added after compound; active compounds read high.
The target in experiment [12] is Short transient receptor potential channel 4 (Mus musculus) (UniProt Q9QUQ5). In words: calcium flux activators in TRPC4/5HT1a cells, counter-screen for TRPC4 activator project, cell-based, second counter screen, HEK293 TRPC4/5HT1a, Fluo-4 (AID 434977;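 active = calcium signal rise above buffer-control mean plus 5 SD in both duplicates, and also a hit in the primary screen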;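 for activation: plate controls were assay buffer for no effect and maximal serotonin response for full effect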). To be noted: Fluo-4 calcium flux, at 10 µM; active compounds read high.
Experiment [13] can be described thus: calcium flux inhibitors in TRPC4/5HT1a cells, confirmation, counter-screen for TRPC4 inhibitor project, cell-based, second counter screen, HEK293 TRPC4/5HT1a, Fluo-4 (AID 434978;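 active = primary screen active whose calcium signal fell more than 3 SD beyond the full-serotonin control mean in both duplicate plates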;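 note: serotonin given first at submaximal then at maximal dose after compound preincubation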). To be noted: Fluo-4 calcium flux, at 10 µM, serotonin added to trigger calcium flux; active compounds read high.
Experiment [14] relates to TRPC4 (mouse), co-expressed with 5HT1a in HEK293. In words: calcium flux potentiators in TRPC4/5HT1a cells, confirmation, counter-screen for TRPC4 potentiator project, cell-based, second counter screen, HEK293 TRPC4/5HT1a, Fluo-4 (AID 434979;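 active = signal rise over 3 SD above mean of control wells given weak agonist, in both repeats and first screen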). To be noted: Fluo-4 calcium flux, at 10 µM, serotonin added at its EC20 dose; active compounds read high.
Experiment [15] can be described thus: calcium flux activation in mu-opioid HEK293 cells, confirmation, counter-screen for TRPC4 activator project, cell-based, HEK293 mu-opioid receptor line (AID 449723;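 active = hit in primary screen, with calcium signal over 5 SD above buffer well mean in both duplicates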;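 note: counter screen cells carry the mu-opioid receptor alone and lack TRPC4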). To be noted: Fluo-4 calcium fluorescence, at 10 µM; active compounds read high.
Experiment [16] is described as follows: calcium flux enhancement in mu-opioid HEK293 cells, confirmation, counter-screen for TRPC4 allosteric potentiator project, cell-based, HEK293 mu-opioid receptor line (AID 449724;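 active = calcium signal rise more than 3 SD above the low-dose agonist control mean, in both duplicate plates and the primary screen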;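 note: HEK293 cells carrying mu-opioid receptor only with no TRPC4 channel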). To be noted: Fluo-4 calcium flux, at 10 µM, compound added before EC20 DAMGO stimulus; active compounds read high.

Chain of Short transient receptor potential channel 4 (Mus musculus) (Q9QUQ5 whole entry, looked up): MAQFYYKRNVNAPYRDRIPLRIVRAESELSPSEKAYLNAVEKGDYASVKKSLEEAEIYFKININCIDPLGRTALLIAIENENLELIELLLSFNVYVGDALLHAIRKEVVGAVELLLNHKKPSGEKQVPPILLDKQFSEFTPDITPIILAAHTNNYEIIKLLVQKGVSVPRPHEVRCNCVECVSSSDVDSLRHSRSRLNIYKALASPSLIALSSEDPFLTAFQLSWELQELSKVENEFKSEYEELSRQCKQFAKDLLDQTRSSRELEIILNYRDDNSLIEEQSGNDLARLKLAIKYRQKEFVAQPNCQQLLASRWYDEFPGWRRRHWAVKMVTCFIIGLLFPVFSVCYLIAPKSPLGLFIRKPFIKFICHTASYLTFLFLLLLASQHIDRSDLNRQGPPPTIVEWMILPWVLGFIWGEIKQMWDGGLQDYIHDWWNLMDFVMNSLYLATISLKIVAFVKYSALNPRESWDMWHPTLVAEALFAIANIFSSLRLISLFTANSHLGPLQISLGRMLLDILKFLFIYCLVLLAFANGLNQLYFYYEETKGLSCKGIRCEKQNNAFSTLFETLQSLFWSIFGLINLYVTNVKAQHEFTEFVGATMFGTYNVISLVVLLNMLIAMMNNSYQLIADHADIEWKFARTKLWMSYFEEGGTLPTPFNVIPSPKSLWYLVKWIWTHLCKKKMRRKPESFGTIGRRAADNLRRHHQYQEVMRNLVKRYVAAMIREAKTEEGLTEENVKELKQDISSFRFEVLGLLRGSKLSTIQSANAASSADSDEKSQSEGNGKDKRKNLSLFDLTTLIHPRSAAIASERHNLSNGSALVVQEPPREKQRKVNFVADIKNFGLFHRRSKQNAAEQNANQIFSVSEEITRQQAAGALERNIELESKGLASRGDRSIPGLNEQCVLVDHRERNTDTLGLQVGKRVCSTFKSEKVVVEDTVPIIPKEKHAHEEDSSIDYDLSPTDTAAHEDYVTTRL
Chain of Short transient receptor potential channel 6 (Mus musculus) (Q61143 whole entry, looked up): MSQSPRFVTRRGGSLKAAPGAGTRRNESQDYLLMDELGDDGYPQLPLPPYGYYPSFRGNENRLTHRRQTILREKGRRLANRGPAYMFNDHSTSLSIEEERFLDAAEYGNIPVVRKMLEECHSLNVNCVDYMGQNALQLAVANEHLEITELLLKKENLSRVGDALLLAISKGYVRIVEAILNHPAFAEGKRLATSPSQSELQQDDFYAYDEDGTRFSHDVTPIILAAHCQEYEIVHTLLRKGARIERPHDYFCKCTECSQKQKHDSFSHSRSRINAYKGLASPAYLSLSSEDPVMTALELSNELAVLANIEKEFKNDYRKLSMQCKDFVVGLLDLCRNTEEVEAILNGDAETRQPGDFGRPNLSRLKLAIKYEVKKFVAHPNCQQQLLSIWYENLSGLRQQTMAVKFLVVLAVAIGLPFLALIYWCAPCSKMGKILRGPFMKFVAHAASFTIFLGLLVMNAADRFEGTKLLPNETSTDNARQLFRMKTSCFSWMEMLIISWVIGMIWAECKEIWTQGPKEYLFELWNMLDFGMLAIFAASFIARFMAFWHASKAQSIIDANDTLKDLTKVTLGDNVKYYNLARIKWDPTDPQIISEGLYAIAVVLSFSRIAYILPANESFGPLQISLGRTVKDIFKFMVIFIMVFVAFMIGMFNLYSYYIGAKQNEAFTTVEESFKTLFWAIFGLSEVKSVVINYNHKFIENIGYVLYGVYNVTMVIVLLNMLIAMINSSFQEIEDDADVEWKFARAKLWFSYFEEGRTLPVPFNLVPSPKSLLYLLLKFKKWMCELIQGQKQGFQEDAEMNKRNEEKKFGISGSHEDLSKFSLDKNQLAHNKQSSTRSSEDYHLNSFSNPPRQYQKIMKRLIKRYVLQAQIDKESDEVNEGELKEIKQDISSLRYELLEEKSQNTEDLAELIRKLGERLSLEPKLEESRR

As for `O=C(Cn1c(-c2ccccc2)c[n+]2ccsc12)c1ccc(Br)cc1`, the result in experiment [1], in [3], in [4], in [5], in experiment [6] and in [7] was inactive. For the same compound, the result in experiment [8], in [9], in experiment [10], in experiment [11], in [12] and in experiment [13] was inactive. In addition, the outcome in [14], in experiment [15] and in experiment [16] was inactive. For the same compound, in experiment [2], the activation is 77% (active).
For `COc1cc(OC)cc(C(=O)NC2CCCN(Cc3ccc(Cl)cc3)C2)c1` (stereo not given), the activation in [1] was 111% (active); in experiment [10] it was 44.5% (active); in experiment [12], 31.6% (active). Also, the result in [2], in experiment [3], in experiment [4], in experiment [5], in experiment [6] and in experiment [7] was inactive. The outcome in experiment [8], in [9], in experiment [11], in experiment [13], in [14] and in experiment [15] was inactive. The outcome in experiment [16] was inactive.
Take `CNCCCOc1ccc2c(c1)CCC2`: the activation in experiment [1] was 75% (active); in experiment [10], 57% (active); in experiment [12] it was 16.2% (active). The outcome in experiment [2], in experiment [5], in experiment [6], in experiment [7], in experiment [8] and in [9] was inactive. Further, the result in experiment [11], in [13], in [14], in experiment [15] and in experiment [16] was inactive. Also, the potentiation is 24% (active) in [3] and 29% (active) in [4].
On to `Cc1cc(Cl)cc(C)c1OCCCCn1ccnc1`, for which the activation in [1] is 98% (active); in experiment [10], 42.5% (active); in [12] it was 36.8% (active). Besides, the result in experiment [2], in [3], in experiment [4], in experiment [5], in experiment [6] and in [7] was inactive. For the same compound, the outcome in experiment [8], in [9], in [11], in experiment [13], in experiment [14] and in experiment [15] was inactive. Further, the result in [16] was inactive.
Regarding `COc1ccc(-n2cc(CNCCc3ncc(C)[nH]3)c(-c3ccccc3Cl)n2)cc1`, the activation in experiment [1] was 214% (active); in experiment [10] it was 30% (active). For the same compound, the outcome in experiment [2], in experiment [3], in experiment [4], in [5], in experiment [6] and in experiment [7] was inactive. In addition, the result in experiment [8], in [9], in [11], in [12], in experiment [13] and in [14] was inactive. Also, the outcome in [15] and in experiment [16] was inactive.
On to `CCC1(c2ccc(F)cc2)NC(=O)N(CC(=O)c2cc(C)n(C3CC3)c2C)C1=O` (stereo not given), for which the outcome in [1], in experiment [2], in experiment [3], in experiment [5], in experiment [6] and in [7] was inactive. Also, the result in experiment [8], in experiment [9], in experiment [10], in experiment [11], in experiment [13] and in experiment [16] was inactive. Further, the potentiation in [4] was 16% (active); in experiment [14] it was 24.5% (active). Besides, the activation in experiment [12] was 27% (active); in experiment [15], 13.8% (active).
Consider `CN(C)C(CNC(=O)/C=C/c1cccc(Cl)c1)c1ccccc1` (stereo not given), for which the results for the activation in [1], in experiment [2] and in experiment [10] were 148% (active), 83% (active) and 49% (active), respectively. In addition, the result in experiment [3], in experiment [4], in experiment [5], in experiment [6], in [7] and in [8] was inactive. Besides, the outcome in experiment [9], in [11], in [12], in experiment [13], in [14] and in experiment [15] was inactive. Also, in experiment [16], the outcome was inactive.
With `C#Cc1cccc(C(=O)NC2CCCN(C3Cc4ccccc4C3)C2)c1` (stereo not given), the activation in experiment [1] is 191% (active); in [2] it was 94% (active); in experiment [10] it was 59% (active); in experiment [12], 111% (active). Also, the result in experiment [3], in experiment [4], in experiment [5], in [6], in [7] and in experiment [8] was inactive. The result in experiment [9], in experiment [11], in [13], in experiment [14], in experiment [15] and in experiment [16] was inactive.
As for `CCn1cc(CN2CCC(n3nccc3NC(=O)CCOc3ccccc3)CC2)cn1`, the activation in [1] is 78% (active). Besides, the outcome in experiment [2], in experiment [3], in experiment [4], in experiment [5], in experiment [6] and in experiment [7] was inactive. Moreover, the outcome in experiment [8], in [9], in [10], in experiment [11], in experiment [12] and in experiment [13] was inactive. Moreover, the outcome in [14], in [15] and in [16] was inactive.
In the case of `CC1(C)CC(=O)c2cc(C(=O)NCc3ccco3)c(=O)n(-c3ccc(Cl)cc3)c2C1`, the result in experiment [1], in [2], in [3], in experiment [4], in experiment [5] and in [6] was inactive. For the same compound, the result in experiment [7], in experiment [8], in experiment [9], in experiment [11], in experiment [12] and in experiment [13] was inactive. In addition, the result in experiment [14], in experiment [15] and in experiment [16] was inactive. Besides, the activation in experiment [10] is 66.5% (active).
As for `CC(=O)Nc1ccc(CN2CCCC(C(=O)c3cccc(C(F)(F)F)c3)C2)cc1` (stereo not given), the activation in experiment [1] was 96% (active); in experiment [10], 29.5% (active). The result in experiment [2], in experiment [3], in [4], in experiment [5], in experiment [6] and in experiment [7] was inactive. In addition, the result in experiment [8], in experiment [9], in [11], in [12], in [13] and in [14] was inactive. The outcome in experiment [15] and in experiment [16] was inactive.
Take `Cc1cccc2cc(C(c3nnnn3Cc3ccccc3)N3CCN(C)CC3)c(=O)[nH]c12` (stereo not given): the figures for the activation in [1] and in experiment [10] were 118% (active) and 29% (active), respectively. Further, the result in [2], in experiment [3], in experiment [4], in [5], in [6] and in experiment [7] was inactive. For the same compound, the result in experiment [8], in experiment [9], in [11], in [12], in [13] and in [14] was inactive. Also, the result in experiment [15] and in experiment [16] was inactive.
`CCN(CC)CCSc1nc2ccc(OC)cc2[nH]1`: the activation was 90% (active) in experiment [1], 60% (active) in experiment [2] and 31.6% (active) in experiment [12]. Besides, the outcome in [3], in experiment [4], in experiment [5], in experiment [6], in experiment [7] and in [8] was inactive. Further, the compound was called inactive in experiment [9], in experiment [10], in [11], in [13], in [14] and in experiment [15]. Moreover, the outcome in experiment [16] was inactive.
For `CCN1CCN(c2ccc(S(=O)(=O)N3CCCCC3)cc2NC(=O)COc2ccccc2)CC1`, the values for the activation in experiment [1] and in experiment [12] were 157% (active) and 16.8% (active), respectively. Besides, the result in [2], in experiment [3], in [4], in experiment [5], in [6] and in experiment [7] was inactive. In addition, the result in [8], in experiment [9], in experiment [10], in experiment [11], in experiment [13] and in [14] was inactive. The outcome in [15] and in experiment [16] was inactive.
For `O=C(NCCc1ccccn1)C(F)(F)C(F)(F)C(F)(F)C(F)(F)C(F)(F)C(F)F`, the activation is 178% (active) in experiment [1] and 46% (active) in [12]. Further, the outcome in experiment [2], in experiment [3], in experiment [4], in [5], in experiment [6] and in [7] was inactive. Besides, the outcome in [8], in experiment [9], in experiment [10], in experiment [11], in [13] and in experiment [14] was inactive. Moreover, the outcome in [15] and in [16] was inactive.
